In PubChem BioAssay (Tox21):
Where “and” joins values, the source holds several entries; their conditions need not be identical. Equal values may be shown once. Results filed as inconclusive are left out. Entries that show only a call come without a potency. Where a structure was tested more than once in an assay, its records may differ in their call. Calls of active or inactive are those of the source. Unless noted, the call rests on the fitted dose curve; in most records, active means well fitted curve in the direction sought with a large enough effect in the repeat runs; inconclusive means weak or mixed curves; inactive means no such curve, though single readings can be large; an effect the other way counts as inactive or inconclusive.

Tests used:
[1] = A CellTox Green Cytotoxicity Assay to monitor cytotoxicity in HEK293 cells - 32 hour (AID 1224881); further: nearly all actives have a fitted effect of over 40% in size; further: potency means the concentration at half of the fitted maximal effect
Method in brief: (§1)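 Nonlytic real-time cytotoxicity: HEK293 + CellTox Green reagent plated, 5 h preincubation, pintool compound addition (23 nL in DMSO), 37 C for 40 h, fluorescence measured at successive time points.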

[2] = A CellTox Green Cytotoxicity Assay to monitor cytotoxicity in HepG2 cells - 0 hour (AID 1224882); further: nearly all actives have a fitted effect of over 35% in size; further: potency means the concentration at half of the fitted maximal effect
Method in brief: (§2)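 Read-out is fluorescence of a cyanine dye excluded from live cells that stains DNA of dead HepG2 cells, with signal proportional to cytotoxicity. Plates were read at 0, 8, 16, 24, 32 and 40 h after compound addition.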

[3] = A CellTox Green Cytotoxicity Assay to monitor cytotoxicity in HepG2 cells - 32 hour (AID 1224883); further: nearly all actives have a fitted effect of over 50% in size; further: potency means the concentration at half of the fitted maximal effect
Method in brief: as §2

[4] = A CellTox Green Cytotoxicity Assay to monitor cytotoxicity in HEK293 cells - 8 hour (AID 1224884); further: nearly all actives have a fitted effect of over 35% in size; further: potency means the concentration at half of the fitted maximal effect
Method in brief: as §1

[5] = qHTS RealTime-Glo MT Cell Viability Assay in HepG2 cells - 16 hour (AID 1224885); further: nearly all actives have a fitted effect of over 50% in size; further: potency means the concentration at half of the fitted maximal effect
Method in brief: (§3)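 Compound treatment began 5 h after plating HepG2 cells (600/well) with NanoLuc luciferase and prosubstrate. Plates stayed at 37 C for 40 h; luminescence was captured at six time points, 0 h through 40 h.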

[6] = qHTS RealTime-Glo MT Cell Viability Assay in HEK293 cells - 24 hour (AID 1224886); further: nearly all actives have a fitted effect of over 50% in size; further: potency means the concentration at half of the fitted maximal effect
Method in brief: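 Quantitative high-throughput screen of the Tox21 10K library in HEK293: cells and RealTime-Glo reagents plated together, compound added at 5 h, luminescence monitored through 40 h at 37 C.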

[7] = qHTS RealTime-Glo MT Cell Viability Assay in HEK293 cells - 8 hour (AID 1224887); further: nearly all actives have a fitted effect of over 50% in size; further: potency means the concentration at half of the fitted maximal effect
Method in brief: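 Cells were seeded together with NanoLuc luciferase and a prosubstrate that viable cells reduce to a luciferase substrate. After a 5 h incubation at 37 C/5% CO2, compounds were added and luminescence was measured repeatedly during 40 h of treatment.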

[8] = A CellTox Green Cytotoxicity Assay to monitor cytotoxicity in HEK293 cells - 16 hour (AID 1224888); further: nearly all actives have a fitted effect of over 35% in size; further: potency means the concentration at half of the fitted maximal effect
Method in brief: as §1

[9] = qHTS RealTime-Glo MT Cell Viability Assay in HepG2 cells - 0 hour (AID 1224889); further: nearly all actives have a fitted effect of over 50% in size
Method in brief: as §3

[10] = A CellTox Green Cytotoxicity Assay to monitor cytotoxicity in HepG2 cells - 8 hour (AID 1224890); further: nearly all actives have a fitted effect of over 45% in size; further: potency means the concentration at half of the fitted maximal effect
Method in brief: as §2

[11] = qHTS assay to identify small molecule antagonists of the estrogen receptor alpha (ER-alpha) signaling pathway using the BG1 cell line in the presence of 0.1 nM 17-beta-estradiol - cell viability counter screen (AID 1259241); further: nearly all actives have a fitted effect of over 40% in size; further: potency means the concentration at half of the fitted maximal effect
Method in brief: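 Cells were plated and left 24 hr, compounds in DMSO were pinned in, 17beta-estradiol was added to 0.1 nM final, and after 22 hr CellTiter-Fluor reagent was added for 30 min before fluorescence was read.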

[12] = qHTS assay to identify small molecule antagonists of the androgen receptor (AR) signaling pathway using the MDA cell line in the presence of 0.5 nM R1881 - cell viability counter screen (AID 1259242); further: nearly all actives have a fitted effect of over 45% in size; further: potency means the concentration at half of the fitted maximal effect
Method in brief: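 Counter screen for cytotoxicity run in the same wells as the AR antagonist reporter screen: MDA-kb2 cells were treated 16 hr with test compounds and 0.5 nM R1881, then live-cell protease activity was measured by fluorescence.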

[13] = target: Estrogen receptor (Homo sapiens) (UniProt P03372); test: qHTS assay to identify small molecule antagonists of the estrogen receptor alpha (ER-alpha) signaling pathway using the BG1 cell line in the presence of 0.1 nM 17-beta-estradiol (AID 1259244); further: nearly all actives have a fitted effect of over 50% in size; further: potency means the concentration at half of the fitted maximal effect
Method in brief: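 Cells: VM7Luc4E2, endogenous ER-alpha, 4x ERE-luc stable. Pre-culture 5 d, phenol red-free, charcoal-stripped FBS. Plated 24 h, compound + E2 0.1 nM final, 22 h 37C/5% CO2. Readout ONE-Glo luminescence.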

[14] = qHTS assay to identify small molecule phospholipidosis (PLD) inducers (AID 1259344; active means well fitted curve in the direction sought with a large enough effect; an effect the other way counts as inactive or inconclusive)
Method in brief: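 HepG2 cells grown on collagen I take up LipidTOX Red while exposed to compound for 24 h; after fixation they are imaged at 20x and pit metrics are extracted.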

[15] = qHTS assay to identify small molecule HDAC inhibitors (AID 1259364); further: nearly all actives have a fitted effect of over 45% in size; further: potency means the concentration at half of the fitted maximal effect
Method in brief: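 Luminescence from a cell-permeant luminogenic class I/II HDAC substrate reports endogenous deacetylase activity in intact HCT-116 cells treated with compounds for 2 h.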

[16] = qHTS assay to identify small molecule HDAC inhibitors - cell viability counter screen (AID 1259365); further: nearly all actives have a fitted effect of over 50% in size; further: potency means the concentration at half of the fitted maximal effect
Method in brief: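 Counter screen in wild-type HCT-116 cells: compounds dissolved in DMSO are pin-transferred onto overnight-plated cells and left 2hr at 37C. ATP-based CellTiter-Glo luminescence then measures viable cells.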

[17] = qHTS assay to identify small molecule agonists of the sonic hedgehog signaling (Shh) pathway - cell viability counter screen (AID 1259366); further: nearly all actives have a fitted effect of over 50% in size; further: potency means the concentration at half of the fitted maximal effect
Method in brief: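 Cells are plated at 2,000 per well and left 4hr at 37C, 5% CO2 before compound addition. After 23hr of treatment, CellTiter-Fluor reagent is added for 1hr at 37C and fluorescence is measured.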

[18] = qHTS assay to identify small molecule antagonists of the sonic hedgehog signaling (Shh) pathway - cell viability counter screen (AID 1259367); further: nearly all actives have a fitted effect of over 55% in size; further: potency means the concentration at half of the fitted maximal effect
Method in brief: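 After a 4 hr settling period, 3T3 Gli1-Luc cells were treated with DMSO-dissolved chemicals and conditioned medium, kept 24 hr at 37C in 5% CO2, and assayed for viability by CellTiter-Fluor fluorescence following 1 hr reagent incubation.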

[19] = qHTS assay to identify small molecule agonists of the sonic hedgehog signaling (Shh) pathway (AID 1259368; calls by dose curve;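 further: NIH/3T3-derived 3T3Gli1-Luc cells carrying a stable Gli1-driven firefly luciferase reporter; series mostly up to about 92 µM; nearly all actives have a fitted effect of over 15% in size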)
Method in brief: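 3T3Gli1-Luc (NIH/3T3 clone, stable Gli1-Luc); 4 hr pre-incubation, then cpd in DMSO 24 hr, 37 C/5% CO2; luciferase reagent 30 min RT; luminescence.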

[20] = target: Androgen receptor (Homo sapiens) (UniProt P10275); test: qHTS assay to identify small molecule antagonists of the androgen receptor (AR) signaling pathway using the MDA cell line in the presence of 0.5 nM R1881 (AID 1259243)
Method in brief: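 Luciferase luminescence is the read-out: compounds are tested for suppressing 0.5 nM R1881-driven MMTV reporter activity in MDA-kb2 cells after 16 hr at 37C.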

Chain of Estrogen receptor (Homo sapiens) (P03372 whole entry, looked up): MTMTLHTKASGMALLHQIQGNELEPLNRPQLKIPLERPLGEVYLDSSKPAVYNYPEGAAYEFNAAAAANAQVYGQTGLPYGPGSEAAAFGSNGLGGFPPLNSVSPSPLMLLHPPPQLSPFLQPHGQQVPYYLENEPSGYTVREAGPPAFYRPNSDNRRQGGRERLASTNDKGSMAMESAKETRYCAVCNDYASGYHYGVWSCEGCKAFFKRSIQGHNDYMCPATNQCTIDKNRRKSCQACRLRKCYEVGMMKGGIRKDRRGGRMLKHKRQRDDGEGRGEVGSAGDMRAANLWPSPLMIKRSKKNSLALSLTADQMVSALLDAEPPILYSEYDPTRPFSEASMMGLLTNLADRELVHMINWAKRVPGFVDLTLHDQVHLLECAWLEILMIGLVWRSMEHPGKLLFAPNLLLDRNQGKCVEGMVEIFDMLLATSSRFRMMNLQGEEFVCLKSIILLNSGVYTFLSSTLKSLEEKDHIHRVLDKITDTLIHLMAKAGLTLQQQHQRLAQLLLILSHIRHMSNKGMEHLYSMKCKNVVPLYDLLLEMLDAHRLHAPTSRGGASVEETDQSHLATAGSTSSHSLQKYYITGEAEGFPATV
Chain of Androgen receptor (Homo sapiens) (P10275 whole entry, looked up): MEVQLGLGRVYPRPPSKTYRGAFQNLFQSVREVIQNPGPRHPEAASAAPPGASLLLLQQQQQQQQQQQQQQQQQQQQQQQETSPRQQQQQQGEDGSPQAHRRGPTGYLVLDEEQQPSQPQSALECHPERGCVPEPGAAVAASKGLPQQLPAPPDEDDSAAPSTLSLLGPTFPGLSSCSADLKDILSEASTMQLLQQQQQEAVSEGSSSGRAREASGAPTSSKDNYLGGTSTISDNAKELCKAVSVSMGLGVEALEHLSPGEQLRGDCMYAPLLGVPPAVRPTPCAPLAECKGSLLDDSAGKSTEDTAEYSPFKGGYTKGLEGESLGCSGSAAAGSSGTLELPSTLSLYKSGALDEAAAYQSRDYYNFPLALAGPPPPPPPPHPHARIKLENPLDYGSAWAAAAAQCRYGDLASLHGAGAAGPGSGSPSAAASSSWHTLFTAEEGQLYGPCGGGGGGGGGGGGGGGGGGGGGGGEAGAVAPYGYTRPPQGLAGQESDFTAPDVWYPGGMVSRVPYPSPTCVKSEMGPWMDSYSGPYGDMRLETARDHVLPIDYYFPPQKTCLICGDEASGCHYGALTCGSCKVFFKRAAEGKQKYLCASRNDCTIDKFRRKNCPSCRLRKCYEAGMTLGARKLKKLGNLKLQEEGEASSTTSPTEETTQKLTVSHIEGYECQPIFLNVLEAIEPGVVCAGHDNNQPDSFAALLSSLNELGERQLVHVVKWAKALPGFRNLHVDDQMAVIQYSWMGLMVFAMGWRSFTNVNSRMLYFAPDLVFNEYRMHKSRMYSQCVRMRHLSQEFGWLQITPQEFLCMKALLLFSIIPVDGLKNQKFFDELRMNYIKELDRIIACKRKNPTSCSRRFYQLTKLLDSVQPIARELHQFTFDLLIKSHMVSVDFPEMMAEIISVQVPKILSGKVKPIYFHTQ

Row | Compound | Potency [1] | Potency [2] | Potency [3] | Potency [4] | Potency [5] | Potency [6] | Potency [7] | Potency [8] | Potency [9] | Potency [10] | Potency [11] | Potency [12] | Potency [13] | outcome [14] | Potency [15] | Potency [16] | Potency [17] | Potency [18] | outcome [19] | Potency [20]
1 | COCC(=O)N(c1c(C)cccc1C)C(C)C(=O)OC (stereo not drawn) | inactive | inactive | inactive | inactive | inactive | inactive | inactive | inactive | inactive | inactive | inactive | inactive | inactive | inactive | inactive | inactive | inactive | inactive | inactive | 
2 | Cc1cc(Cl)ccc1N | inactive and 38.9 µM (active) | inactive and 38.9 µM (active) | inactive and 38.9 µM (active) | inactive and 34.7 µM (active) | inactive | inactive | inactive |  | inactive | inactive and 43.6 µM (active) | inactive | inactive |  |  | inactive | inactive | inactive | inactive | inactive | 
3 | C[N+](C)(C)Cc1ccccc1 | inactive | inactive | inactive | inactive | inactive | inactive | inactive | inactive | inactive | inactive | inactive | inactive | inactive |  | inactive | inactive | inactive | inactive | inactive | 
4 | CC(=O)[O][Hg][c]1ccccc1 | 611 nM (active) and 977 nM (active) and 213 nM (active) | inactive | 1.53 µM (active) and 1.95 µM (active) and 1.07 µM (active) | inactive | 1.72 µM (active) and 1.74 µM (active) and 1.07 µM (active) | 344 nM (active) and 1.1 µM (active) and 239 nM (active) | 433 nM (active) and 1.55 µM (active) and 425 nM (active) | 1900 nM (active) | inactive | 2.73 µM (active) and 2.19 µM (active) and 1.2 µM (active) | 4.81 µM (active) and 9.69 µM (active) and 11.9 µM (active) | 1.92 µM (active) and 6.11 µM (active) and 2.66 µM (active) | 2.71 µM (active) and 6.86 µM (active) and 8.41 µM (active) | inactive | 21.5 µM (active) and 8.63 µM (active) and 13.3 µM (active) | 3.82 µM (active) and 6.11 µM (active) and 16.8 µM (active) | 606 nM (active) and 1.37 µM (active) and 1.5 µM (active) | 1.08 µM (active) and 2.17 µM (active) and 1.33 µM (active) | inactive | 606 nM (active) and 2.43 µM (active) and 1.19 µM (active)
5 | C1CCC(NC2CCCCC2)CC1 |  | inactive | inactive | inactive | inactive | inactive | inactive | inactive | inactive | inactive | inactive | inactive | inactive | inactive | inactive | inactive | inactive | inactive | inactive | 
6 | O=C(O)CCl | inactive | inactive | inactive | inactive | inactive | inactive | inactive | inactive | inactive | inactive | inactive | inactive |  |  | inactive | inactive | inactive | inactive | inactive | 
7 | O=C(O)CC(O)(CC(=O)O)C(=O)O |  | inactive | inactive | inactive | inactive | inactive | inactive | inactive | inactive | inactive | inactive | inactive |  |  | inactive | inactive | inactive | inactive | inactive | 
8 | COc1ccccc1N |  | inactive | inactive | inactive | inactive | inactive | inactive | inactive | inactive | inactive | inactive | inactive |  |  | inactive | inactive | inactive | inactive | inactive | 
9 | CCCCn1cc[n+](C)c1 |  | inactive | inactive | inactive | inactive | inactive | inactive | inactive | inactive | inactive | inactive | inactive |  |  | inactive | inactive | inactive | inactive | inactive | 
10 | O=C(O)c1ccccc1O |  | inactive | inactive | inactive | inactive | inactive | inactive | inactive | inactive | inactive | inactive | inactive |  |  | inactive | inactive | inactive | inactive | inactive | 
11 | O=[N+]([O-])c1ccccc1O |  | inactive | inactive | inactive | inactive | inactive | inactive | inactive | inactive | inactive | inactive | inactive |  |  | inactive | inactive | inactive | inactive | inactive | 
12 | CCCCCCCCCCCCn1cc[n+](C)c1 |  | inactive |  | inactive and 55.9 µM (active) |  |  | inactive |  | inactive | 44 µM (active) and inactive | inactive |  |  |  | inactive | inactive | 27.3 µM (active) [middle of 6 runs] | 31.2 µM (active) [middle of 5 runs] | inactive | 
13 | Nc1ccccc1 |  | inactive | inactive | inactive | inactive | inactive | inactive | inactive | inactive | inactive | inactive | inactive |  | inactive | inactive | inactive | inactive | inactive | inactive | 
14 | Oc1ccccc1-c1ccccc1 |  | inactive |  | inactive | inactive | inactive | inactive | inactive | inactive | inactive | inactive | inactive | inactive | inactive | inactive | inactive | inactive | inactive | inactive | 
